Values without a mark were called inactive. Records with an inconclusive call do not appear. A call without a number means that no potency is given here. Active and inactive are the calls of the source. Unless noted, calls come from the whole dose curve; as a rule, active = well fitted curve in the direction sought with a large enough effect in the repeat runs; inconclusive = weak or mixed curves; inactive = no such curve, though single readings can be large; an effect the other way counts as inactive or inconclusive.
Legend:
[1] = qHTS assay to identify small molecule antagonists of the estrogen related receptor (ERR) signaling pathway from Tox21 library - cell viability counter screen (AID 1224834); note: nearly all actives have a fitted effect of over 30% in size; note: potency is the fitted concentration of half-maximal effect
In short: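 In this quantitative HTS format, ERR cells receive compounds in DMSO and are incubated for 17.5 h at 37 C. Live-cell protease activity is then detected with CellTiter-Fluor.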

[2] = molecular target: Luciferin 4-monooxygenase (Photinus pyralis) (UniProt P08659); assay: qHTS assay to identify small molecule inhibitors of firefly luciferase (AID 1224835); note: nearly all actives have a fitted effect of over 25% in size; note: potency is the fitted concentration of half-maximal effect
Chain of Luciferin 4-monooxygenase (Photinus pyralis) (P08659 whole entry, looked up): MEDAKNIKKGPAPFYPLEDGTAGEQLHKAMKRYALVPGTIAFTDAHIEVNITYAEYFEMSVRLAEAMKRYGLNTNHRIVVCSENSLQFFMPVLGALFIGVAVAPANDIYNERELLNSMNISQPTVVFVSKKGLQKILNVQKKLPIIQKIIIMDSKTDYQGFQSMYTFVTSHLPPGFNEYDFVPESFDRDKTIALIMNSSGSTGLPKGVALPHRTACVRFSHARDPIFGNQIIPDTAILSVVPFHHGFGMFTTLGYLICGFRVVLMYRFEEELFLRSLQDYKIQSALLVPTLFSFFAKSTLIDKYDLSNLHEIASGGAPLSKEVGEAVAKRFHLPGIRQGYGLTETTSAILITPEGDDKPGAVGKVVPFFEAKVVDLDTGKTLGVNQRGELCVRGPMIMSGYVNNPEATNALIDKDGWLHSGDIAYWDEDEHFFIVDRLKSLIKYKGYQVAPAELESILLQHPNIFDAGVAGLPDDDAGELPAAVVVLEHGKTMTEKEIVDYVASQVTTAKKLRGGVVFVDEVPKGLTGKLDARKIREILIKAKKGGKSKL
In short: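 Inhibition of purified Photinus luciferase is measured by luminescence. Substrate levels (D-luciferin, ATP) sit at their KM values. Each compound is tested in a concentration series.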

[3] = qHTS assay to identify small molecule agonists of the constitutive androstane receptor (CAR) signaling pathway - cell viability counter screen (AID 1224836); note: nearly all actives have a fitted effect of over 45% in size
In short: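 Compound titrations (15 concentrations) went onto HepG2-CYP2B6-hCAR cells 4 h after seeding, alongside PK11195 at a final 0.75 uM; a 23 h, 37 C/5% CO2 incubation preceded CellTiter-Fluor viability measurement.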

[4] = qHTS assay to identify small molecule antagonists of the constitutive androstane receptor (CAR) signaling pathway - cell viability counter screen (AID 1224837); note: nearly all actives have a fitted effect of over 45% in size
In short: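 In quantitative HTS format, compounds at 15 concentrations were applied to HepG2 cells double-transfected with hCAR and CYP2B6-2.2kb under 50 nM CITCO stimulation; live-cell protease activity was read after 23 hr via CellTiter-Fluor.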

[5] = molecular target: Nuclear receptor subfamily 1 group I member 3 (Homo sapiens) (UniProt Q14994); assay: qHTS assay to identify small molecule antagonists of the constitutive androstane receptor (CAR) signaling pathway (AID 1224838); note: nearly all actives have a fitted effect of over 40% in size
Chain of Nuclear receptor subfamily 1 group I member 3 (Homo sapiens) (Q14994 whole entry, looked up): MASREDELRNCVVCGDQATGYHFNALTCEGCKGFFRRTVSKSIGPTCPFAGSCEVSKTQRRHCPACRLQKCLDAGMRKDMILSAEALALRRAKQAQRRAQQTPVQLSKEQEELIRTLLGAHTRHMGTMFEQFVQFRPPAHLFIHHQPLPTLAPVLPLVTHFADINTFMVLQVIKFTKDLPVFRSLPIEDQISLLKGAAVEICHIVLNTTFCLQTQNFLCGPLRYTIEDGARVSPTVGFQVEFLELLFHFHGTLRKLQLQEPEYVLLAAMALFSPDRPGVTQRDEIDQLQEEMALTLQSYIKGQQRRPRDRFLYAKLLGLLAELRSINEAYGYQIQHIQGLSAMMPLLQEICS
In short: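 CITCO-stimulated (50 nM final) HepG2 cells stably transfected with hCAR and CYP2B6-2.2kb luciferase were exposed to compounds at 15 concentrations for 24 h at 37 C/5% CO2. A luciferase reagent was added and luminescence recorded after 30 min.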

[6] = molecular target: Nuclear receptor subfamily 1 group I member 3 (Homo sapiens) (UniProt Q14994); assay: qHTS assay to identify small molecule agonists of the constitutive androstane receptor (CAR) signaling pathway (AID 1224839); note: nearly all actives have a fitted effect of over 15% in size; note: potency is the fitted concentration of half-maximal effect;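 for activation: HepG2 cells stably carrying human CAR and a CYP2B6 luciferase reporter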
In short: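 In this screen, CAR-driven CYP2B6 promoter activity is measured by luminescence in HepG2-CYP2B6-hCAR cells after 24 h with test compounds and 0.75 uM PK11195 (final concentration).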

[7] = qHTS assay to identify small molecule antagonists of the estrogen related receptor signaling pathway with the pleiotropic PPARgamma coactivator (PGC) from Tox21 10K library - cell viability counter screen (AID 1224840; active = well fitted cell-killing curve with a large enough effect in the repeat runs, not every such curve was filed as active; note: nearly all actives have a fitted effect of over 40% in size)
In short: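 Viability counter screen, PGC/ERR cells: 17.5 h compound exposure at 37 C, CellTiter-Fluor fluorescence endpoint.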

[8] = qHTS assay to identify small molecule antagonists of the estrogen related receptor signaling pathway with the pleiotropic PPARgamma coactivator (PGC) from Tox21 10K library (AID 1224841; call rule not given here; note: actives are mostly falling curves and most rising ones were filed inactive; nearly all actives have a fitted effect of over 50% in size)
In short: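 In the PGC/ERR line, DMSO solutions of test chemicals are pin-delivered to 2,000 cells/well six hours after dispensing. Following eighteen hours' incubation, One-Glo reagent is added and luminescence recorded.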

[9] = qHTS assay to identify small molecule agonists of the estrogen related receptor signaling pathway with the pleiotropic PPARgamma coactivator (PGC) from Tox21 10K library (AID 1224842); note: nearly all actives have a fitted effect of over 15% in size; note: potency is the fitted concentration of half-maximal effect
In short: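 Luminescence from One-Glo (30 min, room temperature) measured after PGC/ERR cells had 18 h at 37 C with pinned compound (23 nL in DMSO). Cells had been seeded at 2,000 per well and pre-incubated 6 h.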

[10] = qHTS assay to identify small molecule agonists of the hypoxia (HIF-1) signaling pathway - cell viability counter screen (AID 1224844; calls by dose curve; note: nearly all actives have a fitted effect of over 50% in size)
In short: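 Same wells as the HIF-1 reporter screen; ME-180 cells carrying HRE-bla, 17 hr treatment at 37C; CellTiter-Glo luminescence read after 30 min at room temperature.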

[11] = qHTS assay to identify small molecule agonists of H2AX (AID 1224845; active = well fitted activation curve with a large enough effect in the signal ratio in the repeat runs, not every such curve was filed as active; the % refers to the signal ratio)
In short: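 Phospho-H2AX Ser139 measured by HTRF (ex 320 nm; em 665 and 620 nm) after 24 hr antibody incubation. Compounds, 15 concentrations, 0.76% DMSO, were applied to CHO-K1 cells for 3hr at 37C before lysis.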

[12] = qHTS assay to identify small molecule agonists of the hypoxia (HIF-1) signaling pathway (AID 1224846; active = well fitted activation curve with a large enough effect in the signal ratio in the repeat runs, not every such curve was filed as active; the % refers to the signal ratio)
In short: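 In ME-180 cells bearing an HRE-bla construct, 17 h treatment with DMSO-dissolved compounds at 37C was followed by CCF4-AM loading to quantify reporter induction.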

[13] = qHTS assay to identify small molecule antagonists of the estrogen related receptor (ERR) signaling pathway from Tox21 library (AID 1224848); note: nearly all actives have a fitted effect of over 50% in size; note: potency is the fitted concentration of half-maximal effect
In short: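 ERR cell line, 2,000 cells/well. 6 h settle, then compound (DMSO) added; 18 h at 37 C; ONE-Glo luminescence after 30 min RT.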

[14] = qHTS assay to identify small molecule agonists of the estrogen related receptor (ERR) signaling pathway from Tox21 library (AID 1224849; calls by dose curve; note: nearly all actives have a fitted effect of over 15% in size); conditions: ERR reporter cell line, ONE-Glo luciferase, 18 h; at 92.4 µM (top of the series) unless noted
In short: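 Reporter cells (ERR, NTP source) treated with Tox21 10K compounds 18 h, 37 C. Readout: ONE-Glo luminescence, 30 min RT.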

[15] = qHTS RealTime-Glo MT Cell Viability Assay in HepG2 cells - 24 hour (AID 1224867); note: nearly all actives have a fitted effect of over 50% in size
In short: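 Cells + NanoLuc/prosubstrate dispensed (600 cells/well) → 5 h at 37 C/5% CO2 → compounds in DMSO transferred → 40 h incubation at 37 C, luminescence read at 0, 8, 16, 24, 32, 40 h.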

[16] = qHTS RealTime-Glo MT Cell Viability Assay in HEK293 cells - 32 hour (AID 1224868); note: nearly all actives have a fitted effect of over 50% in size; note: potency is the fitted concentration of half-maximal effect
In short: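 Tox21 10K qHTS, HEK293, 600 cells/well, RealTime-Glo reagent co-dispensed with cells; 5 h preincubation, compound by pintool, 37 C, luminescence at 0–40 h.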

[17] = A CellTox Green Cytotoxicity Assay to monitor cytotoxicity in HEK293 cells - 0 hour (AID 1224869); note: nearly all actives have a fitted effect of over 50% in size
In short: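 Homogeneous no-lysis format: HEK293 cell suspension mixed with CellTox Green reagent, seeded, incubated 5 h at 37 C/5% CO2, then dosed by pintool with compound in DMSO.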

[18] = qHTS RealTime-Glo MT Cell Viability Assay in HepG2 cells - 40 hour (AID 1224870); note: nearly all actives have a fitted effect of over 50% in size
In short: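 Real-time viability: cells seeded at 600 per well together with NanoLuc and cell-permeant prosubstrate, compounds added after 5 h incubation. Luminescence tracked at 0, 8, 16, 24, 32 and 40 h of exposure.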

[19] = molecular target: Thyrotropin receptor (Homo sapiens) (UniProt P16473); assay: qHTS assay to identify small molecule agonists of the thyroid stimulating hormone receptor (TSHR) signaling pathway (AID 1224843; calls by dose curve; note: nearly all actives have a fitted effect of over 45% in size; note: potency is the fitted concentration of half-maximal effect)
Chain of Thyrotropin receptor (Homo sapiens) (P16473 whole entry, looked up): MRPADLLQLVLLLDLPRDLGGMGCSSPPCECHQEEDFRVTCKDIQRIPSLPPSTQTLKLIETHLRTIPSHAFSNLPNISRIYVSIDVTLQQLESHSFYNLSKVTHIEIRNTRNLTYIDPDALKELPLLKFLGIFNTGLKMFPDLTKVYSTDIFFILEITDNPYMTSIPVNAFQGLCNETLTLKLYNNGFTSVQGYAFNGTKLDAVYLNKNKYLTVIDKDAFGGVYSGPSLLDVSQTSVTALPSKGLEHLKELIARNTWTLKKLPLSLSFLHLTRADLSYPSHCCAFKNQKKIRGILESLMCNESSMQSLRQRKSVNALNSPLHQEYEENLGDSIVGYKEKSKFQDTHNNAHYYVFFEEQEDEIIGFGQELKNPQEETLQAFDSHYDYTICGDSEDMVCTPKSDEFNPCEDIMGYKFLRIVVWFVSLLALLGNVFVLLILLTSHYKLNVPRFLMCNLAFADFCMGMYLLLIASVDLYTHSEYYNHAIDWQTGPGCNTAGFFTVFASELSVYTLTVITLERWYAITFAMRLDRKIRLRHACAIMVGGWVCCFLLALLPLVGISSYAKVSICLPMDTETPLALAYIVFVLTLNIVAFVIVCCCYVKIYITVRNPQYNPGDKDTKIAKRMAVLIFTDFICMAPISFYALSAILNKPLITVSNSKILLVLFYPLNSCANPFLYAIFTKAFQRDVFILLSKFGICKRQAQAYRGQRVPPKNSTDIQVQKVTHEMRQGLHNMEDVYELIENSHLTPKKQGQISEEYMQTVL
In short: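 A cell-based cAMP HTRF format was run in TSHR-transfected HEK293 cells, 800 per well. Treatment: 30 min, room temperature. Detection: 1 h with labelled cAMP and anti-cAMP cryptate. Concentration-response over 15 points, three replicates.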

[20] = qHTS assay to identify small molecule agonists of H2AX - cell viability counter screen (AID 1224847; calls by dose curve; note: top concentration of the series differs between compounds; nearly all actives have a fitted effect of over 30% in size)
In short: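 Read-out: CellTiter-Glo luminescence, 30 min RT. Cells: wild-type CHO-K1, 1000/well, 10% FBS, plated overnight at 37C. Treatment: 15 concentrations, 3 hr, 37C, 0.76% DMSO.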

Row | SMILES | Potency [1] | Potency [2] | Potency [3] | Potency [4] | Potency [5] | Potency [6] | Potency [7] | Potency [8] | Potency [9] | Potency [10] | Potency [11] | Potency [12] | Potency [13] | activity change, positive = activation [14] | Potency [15] | Potency [16] | Potency [17] | Potency [18] | Potency [19] | Potency [20]
1 | O=C1CCCCCCCCCCCC(=O)OCCO1 | inactive | inactive | inactive | inactive | inactive | inactive | inactive | inactive | inactive | inactive | inactive | inactive | inactive | 1.67% | inactive | inactive | inactive | inactive |  | 
2 | CC(CC=O)c1ccccc1 (centres undefined) | inactive | inactive | inactive | inactive | inactive | inactive | inactive |  |  | inactive |  | inactive |  |  | inactive | inactive | inactive | inactive | inactive | inactive
3 | C[C@@H]1C[C@H]2[C@@H]3CCC4=CC(=O)C=C[C@]4(C)[C@@]3(F)[C@@H](O)C[C@]2(C)[C@@]1(O)C(=O)COC(=O)c1ccncc1 | inactive | inactive | inactive | inactive | inactive | inactive | inactive |  |  |  |  | inactive |  |  | inactive | inactive | inactive | inactive | inactive | inactive
4 | Cc1ncc(CO)c(C=O)c1O | inactive | inactive | inactive | inactive | inactive | inactive | inactive | inactive | inactive | inactive | inactive | inactive | inactive | 2.22% [at 42.5 µM] | inactive | inactive | inactive | inactive | inactive | inactive
5 | O=C1[C@H]2CCCC[C@H]2C(=O)N1CCCCN1CCN(c2nsc3ccccc23)CC1 | 29.8 µM (active) | inactive | inactive | inactive | inactive | inactive |  |  | inactive |  |  | inactive | 26.6 µM (active) | -38.9% [at 42.5 µM] | inactive |  | inactive | inactive | inactive | inactive
6 | CN(Cc1ccc(C(C)(C)C)cc1)Cc1cccc2ccccc12 | inactive | inactive | inactive | inactive | inactive | inactive | inactive |  |  | inactive |  | inactive |  |  | inactive | inactive | inactive | inactive |  | 
7 | O=C(OCCCCCCOC(=O)c1ccccc1)c1ccccc1 | inactive | inactive | inactive | inactive | inactive | inactive | inactive | inactive | inactive | inactive | inactive | inactive | inactive | 1.59% | inactive |  | inactive | inactive |  | inactive
8 | CCCCc1ncc(/C=C(\Cc2cccs2)C(=O)O)n1Cc1ccc(C(=O)O)cc1 | inactive | inactive | inactive | inactive | inactive | inactive | inactive |  |  | inactive |  | inactive |  |  | inactive | inactive | inactive | inactive | inactive | inactive
9 | COc1cccc(N(C)C(=S)Oc2ccc3c(c2)CCCC3)n1 | inactive | inactive | inactive | inactive | inactive | inactive | inactive |  |  | inactive | inactive |  |  |  | inactive | inactive | inactive | inactive |  | inactive
10 | CCCCCCCCCOS(=O)(=O)O | inactive | inactive | inactive | inactive | inactive | inactive | inactive |  |  | inactive | inactive | inactive |  |  | inactive | inactive | inactive | inactive | inactive | inactive
11 | O=C(O)C1(C(=O)Nc2ccc(Cl)cc2Cl)CC1 | inactive | 6.33 µM (active) | inactive | inactive | inactive | 13.7 µM (active) | inactive |  |  | inactive |  | inactive |  |  | inactive | inactive | inactive | inactive | inactive | inactive
12 | COc1ccc(-c2nc3ccc(C4=NNC(=O)CC4C)cc3[nH]2)cc1 (centres undefined) | 13.3 µM (active) | 8.71 µM (active) | inactive | inactive | inactive | 3.76 µM (active) |  | inactive | 8.41 µM (active) | inactive | inactive | inactive | inactive |  | inactive | 8.49 µM (active) | inactive | inactive | 9.44 µM (active) | inactive
13 | NCc1ccccc1Sc1ccccc1CO | inactive | inactive | inactive | inactive | inactive | inactive | inactive |  |  |  | inactive | inactive |  |  | inactive | inactive | inactive | inactive | inactive | inactive
14 | CCC(C)(C)CC | inactive | inactive | inactive | inactive | inactive | inactive | inactive |  | inactive | inactive | inactive | inactive | inactive | -6.86% | inactive | inactive | inactive | inactive |  | inactive

Reference: PubChem BioAssay (Tox21)
